{"source": "PubChem BioAssay (NCATS)", "note": "Inconclusive results are not listed. A number with no mark means an inactive call. The source made the active and inactive calls. Calls come from the whole dose curve; as a rule, active = well fitted cell-killing curve with a large enough effect; inconclusive = small, poorly fitted or top-dose-only effect, or effect the other way; inactive = no such curve, though single readings can be large or run the other way. Potency is the fitted concentration of half-maximal effect."}
{"experiment": "Quantitative High-Throughput drug screen in 47 multiple myeloma cell lines against the NCATS MIPE library collection: UTMC2_PLB cell viability assay (AID 1919868); note: nearly all actives have a fitted effect of over 55% in size;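 for viability (% of DMSO control): 100% = DMSO-only wells and 0% = media-only wells without cells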", "settings": "CellTiter-Glo ATP luminescence, 48 h; viability (% of DMSO control): at 45.8 µM (top of the series)", "how_it_was_run": "(§1)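 Readout: median RLU from CellTiter-Glo after 5 min at room temperature. Preceding step was 48 h drug treatment of 500 cells/well at 37 °C, 5% CO2, with DMSO-only and media-only control wells.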", "units": {"viability (% of DMSO control)": "%"}}
{"smiles": "CN1[C@H]2CC[C@H]1CC(OC(=O)c1c[nH]c3ccccc13)C2", "note": "(some centres not stated)", "viability (% of DMSO control)": 98.7}
{"smiles": "CCC[C@H](N[C@@H](C)C(=O)N1[C@@H]2CCCC[C@H]2C[C@H]1C(=O)O)C(=O)OCC", "Potency": "1.32 µM (active)"}
{"smiles": "COc1nc(C)cnc1NS(=O)(=O)c1cccnc1-c1ccc(-c2nnco2)cc1", "viability (% of DMSO control)": 171}
{"smiles": "CCC[C@@H](NC(=O)[C@@H]1[C@H]2CCC[C@@H]2CN1C(=O)[C@@H](NC(=O)[C@@H](NC(=O)c1cnccn1)C1CCCCC1)C(C)(C)C)C(=O)C(=O)NC1CC1", "viability (% of DMSO control)": 76.3}
{"smiles": "OC[C@H]1O[C@@H](Oc2ccc(O)cc2)[C@H](O)[C@@H](O)[C@H]1O", "Potency": "9.35 µM (active)"}
{"smiles": "NC(=O)c1ccc(N(C(N)=O)c2c(F)cccc2F)nc1-c1ccc(F)cc1F", "Potency": "9.35 µM (active)"}
{"smiles": "Cc1c(-c2cccc3c(CCCOc4cccc5ccccc45)c(C(=O)O)n(Cc4cccnc4)c23)c(COc2ccc(N3CCN([S+](=O)([O-])N(C)C)CC3)cc2)nn1C", "Potency": "20.9 µM (active)"}
{"experiment": "Quantitative High-Throughput drug screen in 47 multiple myeloma cell lines against the NCATS MIPE library collection: PE2_PLB cell viability assay (AID 1919869); note: nearly all actives have a fitted effect of over 35% in size;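 for viability (% of control): 100% = DMSO-only wells and 0% = cell-free media-only wells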", "settings": "PE2_PLB myeloma cells viability, ATP luminescence, 48 h; series mostly up to 45.8 µM; viability (% of control): at the top concentration", "how_it_was_run": "as §1", "units": {"viability (% of control)": "%"}}
{"smiles": "CN1[C@H]2CC[C@H]1CC(OC(=O)c1c[nH]c3ccccc13)C2", "note": "(some centres not stated)", "viability (% of control)": 94.4}
{"smiles": "CC(C)c1onc(-c2c(Cl)cccc2Cl)c1COc1ccc(C=Cc2cccc(C(=O)O)c2)c(Cl)c1", "viability (% of control)": 113}
{"smiles": "CC(C)(OCc1nn(Cc2ccccc2)c2ccccc12)C(=O)O", "viability (% of control)": 105}
{"smiles": "Cc1ccc2c(c1)c1c(n2CCc2ccc(C)nc2)CCN(C)C1", "viability (% of control)": 101}
{"smiles": "Cc1cc2c(cc1C1(c3ccc(C(=O)O)cn3)CC1)C(C)(C)CCC2(C)C", "Potency": "26.4 µM (active)"}
{"smiles": "COc1nc(C)cnc1NS(=O)(=O)c1cccnc1-c1ccc(-c2nnco2)cc1", "viability (% of control)": 131}
{"smiles": "N#Cc1ccc(Oc2ccc3c(c2)COB3O)cc1", "Potency": "20.9 µM (active)"}
{"smiles": "N[C@@H](CC(=O)N1CCn2c(nnc2C(F)(F)F)C1)Cc1cc(F)c(F)cc1F", "Potency": "3.72 µM (active)"}
{"smiles": "C[C@]12C=CC(=O)C=C1CC[C@@H]1[C@@H]2[C@@H](O)C[C@@]2(C)[C@@H]1CC[C@]2(O)C(=O)CO", "viability (% of control)": 121}
{"smiles": "CN(C)CCOc1cc(-c2cn[nH]c2)ccc1NC(=O)C1COc2ccccc2O1", "note": "(configuration not stated)", "Potency": "16.6 µM (active)"}
{"smiles": "CCC(=O)NCC[C@@H]1CCc2ccc3c(c21)CCO3", "viability (% of control)": 121}
{"smiles": "C[C@]12CCC3=C4CCC(=O)C=C4CC[C@@H]3[C@H]1CC[C@@]2(O)CC#N", "viability (% of control)": 129}
{"smiles": "Cn1cnc(-c2cc3nccc(Oc4ccc(NC(=S)NC(=O)Cc5ccccc5)cc4F)c3s2)c1", "Potency": "13.2 µM (active)"}
{"smiles": "COc1ccc2c(c1)CC[C@H]1[C@@H]2CC[C@]2(C)[C@@H](NCCCCCCN3C(=O)C=CC3=O)CC[C@H]12", "viability (% of control)": 123}
{"smiles": "COc1ccc(C=CC(=O)Nc2ccccc2C(=O)O)cc1OC", "Potency": "14.8 µM (active)"}
{"smiles": "NC(=O)c1ccc(N(C(N)=O)c2c(F)cccc2F)nc1-c1ccc(F)cc1F", "Potency": "16.6 µM (active)"}
{"smiles": "COc1cc2ncn(-c3cc(OCc4ccccc4S(C)(=O)=O)c(C#N)s3)c2cc1OC", "Potency": "1.05 µM (active)"}
{"smiles": "Cc1c(-c2cccc3c(CCCOc4cccc5ccccc45)c(C(=O)O)n(Cc4cccnc4)c23)c(COc2ccc(N3CCN([S+](=O)([O-])N(C)C)CC3)cc2)nn1C", "Potency": "18.7 µM (active)"}
{"smiles": "CCCCCCCCCCCCCCCC(=O)O[C@H]1[C@@H](O)[C@@H](O)[C@@H]([C@H](NC(=O)[C@@H]2C[C@@H](CCC)CN2C)[C@H](C)Cl)O[C@@H]1SC", "Potency": "10.5 µM (active)"}
{"smiles": "CC=C(C(=CC)c1ccc(O)cc1)c1ccc(O)cc1", "Potency": "20.9 µM (active)"}
